# Assay outcomes as filed in PubChem BioAssay.
# HTT cytoprotect: Huntington cell model cytoprotection by ATP luminescence; PC12 HTT-Q103 induced, cytoprotection, ATP luminescence, 40 h; Potency, µM (series often up to 56.4 µM), for the others: cytoprotection (ATP increase), most hits filed as activators; actives 0.14% (n = 230,000); active = well fitted curve in the direction sought with a large enough effect; inconclusive = small, poorly fitted or top-dose-only effect, or another doubt; inactive = no such curve, though single readings can be large; an effect the other way counts as inactive or inconclusive; also: potency is read from the fitted curve at half-maximal effect; % of control where 0% means no effect; nearly all actives have a fitted effect of over 45% in size
#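 Stable PC12 Q103-GFP cells in serum-supplemented, phenol red-free DMEM; induction by tebufenozide at 100 nM final; compound dose series; cell viability quantified luminescently from ATP.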
# HttQ103 aggreg: reduces HttQ103-GFP aggregates in PC12 cells; PC12 HttQ103-GFP aggregates, Acumen cytometry, 40 h; Potency, µM (doses to about 46.1 µM), for inactives: at the top dose activity change, negative = inhibition, most hits filed as inhibitors; actives 1.1% (n = 220,000); active = well fitted curve in the direction sought with a large enough effect; inconclusive = small, poorly fitted or top-dose-only effect, or another doubt; inactive = no such curve, though single readings can be large; an effect the other way counts as inactive or inconclusive; also: potency is read from the fitted curve at half-maximal effect; % is scaled to controls: 0 for no effect and ±100 for the full control effect; nearly all actives have a fitted effect of over 60% in size
#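 PC12 cells with ecdysone-inducible HTT exon1 Q103-GFP, induced by 100 nM tebufenozide, given compounds in a concentration series. GFP aggregates (1–25 um, 6 SD above background) counted in lysates by laser-scanning cytometry, 488 nm excitation.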
# RGS12 GoLoco inh: blocks human Gai1 binding to RGS12 GoLoco peptide, red readout. actives 0.44% (n = 230,000). P63096. Potency, µM (titrated, usually from 61.6 µM), for the others: at the highest dose activity, negative = inhibition, most hits filed as inhibitors. Gai1:RGS12 GoLoco peptide FP, rhodamine, 10 min; active = well fitted inhibition curve with a large enough effect, not every such curve was filed as active; inactive = no such curve, though single readings can be large or run the other way; also: potency is read from the fitted curve at half-maximal effect; % is scaled to controls: 0 for no effect and ±100 for the full control effect; nearly all actives have a fitted effect of over 30% in size
# PNC assembly inh: perinucleolar compartment assembly inhibition | PC3M PTB-GFP, PNC prevalence imaging, 16 h; stronger effect = lower value | activity change (PNC), negative = inhibition, % at 10 µM | actives 3.1% (n = 140,000);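 active = readout at or below -70, meaning at least 70% loss of cells showing the perinucleolar compartment, a nuclear body marking cancer cells; inconclusive = readout between -30 and a set limit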;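 also: plate controls were DMSO wells for no effect and camptothecin positive control wells for full effect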
#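 Compounds are pinned in duplicate onto adhered PC3M cells stably expressing GFP-tagged PTB and incubated 16 h at 37 C. Cells are then fixed, nuclei stained with Hoechst, and PNC-positive cells counted.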
# HPGD block: blocks human HPGD enzyme activity; Potency, µM, without a hit: top-dose activity change, negative = inhibition, actives largely listed as inhibitors; purified HPGD, NADH fluorescence kinetic, PGE2 substrate; actives 4.3% (n = 150,000); also: potency is read from the fitted curve at half-maximal effect; % is scaled to controls: 0 for no effect and ±100 for the full control effect
#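 20 nM HPGD preincubated 15 min at room temperature with compound in 50 mM Tris-HCl pH 8, 0.01% Tween 20. Started with 1 mM NAD+ and 30 uM prostaglandin E2; NADH fluorescence (360/450 nm) read 5 times over 30-s intervals, last minus first.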
# ALDH1A1 inh: ALDH1A1 (human) enzyme inhibition. P00352. actives 7.3% (n = 220,000). Purified ALDH1A1, NADH fluorescence, propionaldehyde substrate. Potency, µM (doses to about 75.3 µM), for the others: at the top dose activity, negative = inhibition, usual class: inhibitors;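 also: potency is read from the fitted curve at half-maximal effect; plate controls were no enzyme wells and a reference inhibitor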
# Target sequence (P00352 whole entry, looked up): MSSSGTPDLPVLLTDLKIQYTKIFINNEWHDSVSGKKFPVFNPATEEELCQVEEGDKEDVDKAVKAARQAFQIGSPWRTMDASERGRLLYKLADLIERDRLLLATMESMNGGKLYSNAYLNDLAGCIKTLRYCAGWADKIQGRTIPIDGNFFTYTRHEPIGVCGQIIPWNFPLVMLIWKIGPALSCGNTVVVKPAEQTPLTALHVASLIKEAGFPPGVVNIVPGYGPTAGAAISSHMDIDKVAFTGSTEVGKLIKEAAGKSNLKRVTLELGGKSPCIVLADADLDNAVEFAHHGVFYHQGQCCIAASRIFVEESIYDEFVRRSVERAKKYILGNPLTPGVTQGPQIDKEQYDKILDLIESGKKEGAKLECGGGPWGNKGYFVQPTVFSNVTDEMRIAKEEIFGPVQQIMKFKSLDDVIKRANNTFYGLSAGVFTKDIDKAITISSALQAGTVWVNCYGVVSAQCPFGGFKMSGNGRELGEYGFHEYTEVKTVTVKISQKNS
# * marks the source's active call; other numbers are inactive results; ? = inconclusive; / = no result shown; [ ] = remark or other dose. Compounds with a hit are over-represented: about 11% of the library has one in this group of screens. Unless noted, calls follow the shape of the dose curve; as a rule, active = well fitted inhibition curve with a large enough effect (not every such curve was filed as active); inconclusive = small, poorly fitted or top-dose-only effect, or another doubt; inactive = no such curve, though single readings can be large or run the other way.
SMILES,HTT cytoprotect,HttQ103 aggreg,RGS12 GoLoco inh,PNC assembly inh,HPGD block,ALDH1A1 inh
O=C(Cn1nnc(-c2cccs2)n1)N1CCOCC1,-28%,-2%,11%,/,/,16%
CCOC(=O)c1c(C)c(C(=O)NC(C)COC)c(C)n1C (stereo not given),13%[10 µM],-4%,-2%,?,-6%,9%
COc1ccc2c(c1)CC/C(=C/c1ccco1)C2=O,27%[10 µM],8%,8%,11,?,?
O=C(O)c1ccccc1NS(=O)(=O)c1ccc(Cl)c(Cl)c1,/,/,/,/,-2%,3%
CCc1nc2ccccc2c(=O)n1NC(=O)c1c(O)c2cccc3c2n(c1=O)CCC3,-9%[10 µM],3%,14%,-83*,-13%,16%
CCCC(=O)N1CCN(c2ccc(NC(=O)c3cccs3)cc2)CC1,-47%,-3%,0%,/,/,12%
O=C(O)CN(c1ccc(F)cc1)S(=O)(=O)c1ccc2c(c1)OCCO2,3.2µM*,/,3%,27,-4%,6%
N#C[C@H](c1ccccc1)N1CCCN([C@@H](C#N)c2ccccc2)C1c1ccccc1O (stereo not given in full),-1%[10 µM],/,-2%[14.2 µM],/,-1%,2%[13.5 µM]
CN(Cc1ccco1)c1ccnc(-c2ccccc2C(F)(F)F)n1,-35%,/,2%,/,/,?
COc1ccc(SC[C@H](CC(C)C)N2CCN(CCc3ccccc3)CCC2=O)cc1,10%[10 µM],-1%[9.22 µM],7%,/,/,/
COc1cc(OC)c(N(C)S(=O)(=O)c2cccc(C(=O)OCC(=O)NCc3ccco3)c2)cc1Cl,-1%,8%,-2%,/,/,-17%
CC1(C)C(C=C(Cl)Cl)C1C(=O)N1CCN(Cc2ccccc2)CC1 (stereo not given),-16%,-8%,-4%,/,/,-7%
NC(=O)c1ccc(NC(=O)COC(=O)/C=C/c2cccs2)cc1,-19%,13%,6%,/,/,2%
Cc1ccc(NC(=O)C(NC2CCCc3ccccc32)c2ccccc2)cc1Cl (stereo not given),12%[10 µM],3%,-22%,1,-14%,14µM*
CC(C)C[C@@H](CC(=O)N[C@@H](CCC(=O)O)CC(=O)O)NC(=O)[C@@H]1CNCC[C@H]1NC(=O)C[C@@H](NC(=O)C[C@H](CO)NC(=O)[C@@H]1CCCC[C@H]1N)C(C)C,7%[1.9 µM],/,3%,/,-3%,13%
Cc1ccc(-c2nc(CSCC(=O)N3CCOCC3)c(C)o2)cc1,-7%,-29%,9%,16,-16%,?
CCOC(=O)c1cccc(NC(=O)CSc2nnc(COc3ccccc3)n2CC)c1,19%[10 µM],6%,-5%,-15,-1%,-5%
COc1ccc(CCNC(=O)c2ccc3c(=O)n(Cc4ccco4)c(=S)[nH]c3c2)cc1OC,-13%,11%,46%,?,-18%,2.5µM*
COc1ccc(Cn2cccc(NC(=O)Nc3cccc(OC)c3)c2=O)cc1,-1%[10 µM],-27%[9.22 µM],-2%,/,/,/
CC(C)c1ccc(C(=O)N2CCCN(C(=O)c3ccc(C(C)C)cc3)CC2)cc1,-3%[0.074 µM],19%,-4%,?,-5%,7.9µM*
O=C(CSCc1ccc(Cl)cc1)NCCSCc1ccco1,-18%,2%,1%,/,/,11µM*
NC(=O)n1c(O)c(C(=O)c2cccs2)c2cc(Cl)ccc21,/,11µM*,/,/,/,/
COc1ccccc1-c1n[nH]c(=S)n1-c1ccccc1,-134%,-7%,6%,?,32µM*,?
CCC1CCCCN1C(=O)COc1cc(=O)n(C)c2ccccc12 (stereo not given),-15%,14%,-2%,3,?,?
O=C1c2ccccc2C(=O)N1CC#CCN1CCN(C(c2ccccc2)c2ccccc2)CC1,32%,5%,0%,?,-11%,16µM*
SMILES,HTT cytoprotect,HttQ103 aggreg,RGS12 GoLoco inh,PNC assembly inh,HPGD block,ALDH1A1 inh
COC(=O)CCc1sc(NC2CCCCC2)nc1-c1ccc(OC)cc1,5%[10 µM],-14%,4%,-8,22µM*,?
O=C(c1csnn1)N1CCC[C@@]2(CCN(c3ccncc3)C2)C1,25%,/,-6%,/,-10%,-6%
O=C(Nc1nc(-c2ccccn2)cs1)c1ccccc1-n1cnnn1,-9%[10 µM],-11%[9.22 µM],-2%,/,/,10µM*
CCN(CC)S(=O)(=O)c1cccc(NC(=O)COC(=O)/C=C/c2cccs2)c1,8%[10 µM],-1%[9.22 µM],4%,/,/,/
COCCOC(=O)c1c(C)nc(SCC(=O)Nc2ccc(OC)cc2)c(C#N)c1-c1ccco1,-20%,2%,8%,-111*,-18%,?
Cc1ccc(-c2noc(C3CCCN(S(=O)(=O)c4ccc(S(=O)(=O)N(C)C)cc4)C3)n2)o1 (stereo not given),-7%,-14%,13%,58,-12%,25µM*
COc1cc(OC)cc(-c2nnc(SCc3cccc(C(=O)O)c3)o2)c1,-28%,-7%,7%,?,11µM*,-13%
COC(=O)c1cccc(-n2c(CCC(=O)O)ccc2-c2cccs2)c1,11%[10 µM],-14%[9.22 µM],-2%,/,/,4µM*
CC(C)(C)c1nnc(SCC(=O)c2ccccc2)n(N)c1=O,/,10%,-8%,-114*,25µM*,9%
Cn1c(-c2ccccc2)cc(=O)c2ccccc21,-10%,22%,1%,10,25µM*,0%
Cn1c(C(=O)N2CCN(C(=O)c3ccco3)CC2)cc2c(=O)n(C)c3ccccc3c21,-20%,9%,2%,-8,-22%,20µM*
C/C=C(\C)C(=O)NCCN1C2=NC[C@H](C)N2C[C@@H]1Cc1ccc(OC)cc1,-14%[10 µM],-3%[9.22 µM],4%,/,/,-4%
CCOc1ccc(-n2c(N)c(C(=O)NCc3ccco3)sc2=S)cc1,-10%,5%,0%,-86*,32µM*,22µM*
Cc1ccc(-n2c(N)c(C(=O)N3CCOCC3)sc2=S)cc1,-17%[0.074 µM],?,-9%,-126*,10µM*,3.2µM*
NC(=O)C1CCN(C2CC(=O)N(c3cccc(F)c3)C2=O)CC1 (stereo not given),-12%[0.074 µM],-3%,1%,15,0%,22µM*
O=C(CCOc1ccccc1)Nc1ccc([N+](=O)[O-])cc1,-52%,16%,-2%,/,/,-1%
O=c1c(-c2ccc(F)c(F)c2)nc2cncnc2n1Cc1ccccc1Cl,?,/,7%,/,-10%,-2%
COc1cccc(N2C(=O)C(c3ccccc3)=C(c3nc4ccccc4s3)C2NC(C)=O)c1 (stereo not given),-18%,1%,12%,12,-18%,?
O=c1cccccc1NN=C1CCCCC1,5%[10 µM],-6%[9.22 µM],-2%,/,/,/
CC1=CC(C)C(/C=N/n2cnnc2)C(C)C1 (stereo not given),11%,-2%,8%,-3,-8%,6%
CCc1cc[n+](/C(C(=S)Nc2cccc(C)c2)=C(/[O-])c2ccc(C)c([N+](=O)[O-])c2)cc1,2%[10 µM],-2%,31%,?,-20%,?
CCOC(=O)CSc1nc2ccc(N)cc2s1,-2%,8%,22%,49,?,20µM*
